According to ChEMBL document CHEMBL3988442, “University of Dundee, Small-Polar-MMV Screening Library” (2021):
Among all 48,000 compounds or so, about 13,000 (27%) showed an effect of 50% or more. This is one part of the list.

test system: Wolbachia pipientis; test: Anti-Wolbachia Cell-Based Screen; format: functional; design: scale not given: in the data most compounds retested in dose-response had high values; conditions: 5 µM

Going from `Cc1cc(CN2CCC=C(CN(C)C(=O)c3ccco3)C2)no1` to `Cc1ncnc2c1CCN(Cc1ccc3c(c1)OCO3)CC2.O=C(O)C(F)(F)F`, the “Percent Effect” value falls from -5.355% to -11%.

First: Cc1ncc(CNCC(=O)NCC(F)(F)F)n1-c1ccccc1
Second: CCOC(=O)CN(CC(F)(F)F)C(=O)c1nc(C)n2ccccc12
The “Percent Effect” value of the first is higher: -11.81% for the first, -24.45% for the second.

First: Cc1cnn(CC2CN(Cc3nnc(C(C)C)o3)CCO2)c1 (stereo not drawn)
Second: CCc1nnc(CN2CCOC(Cn3cc(C)cn3)C2)o1 (stereo not drawn)
The “Percent Effect” value of the first is higher: 101.2% for the first, 101% for the second.

Compared with `Cc1cnn(CC2CN(Cc3nc(C)c(C)o3)CCO2)c1` (stereo not drawn), `Cc1cnn(CC2CN(Cc3nnc(C4CC4)o3)CCO2)c1` (stereo not drawn) is lower in “Percent Effect” value: 94.42% for the first, -1.438% for the second.

Going from `Cc1cnn(CC2CN(Cc3nnc(-c4occc4C)o3)CCO2)c1` (stereo not drawn) to `Cc1cnn(CC2CN(Cc3nnc(-c4ccccc4)o3)CCO2)c1` (stereo not drawn), the “Percent Effect” value rises from -2.933% to 113.1%.

Going from `Cc1ccc(-c2nnc(CN3CCOC(Cn4cccn4)C3)o2)cc1` (stereo not drawn) to `Cc1cnn(CC2CN(CCS(C)(=O)=O)CCO2)c1` (stereo not drawn), the “Percent Effect” value falls from -8.169% to -18.36%.

Compared with `Cc1cc(CC2COc3ccccc3C2)cnc1N` (stereo not drawn), `Cc1cccc(CS(=O)(=O)c2nnc([C@@H](N)Cc3ccccc3)o2)c1.Cl` is higher in “Percent Effect” value: -19.29% for the first, 119.9% for the second.

Going from `CC(C)Nc1ccnc(N2Cc3cnc(C(C)(C)C)nc3C2)n1` to `COC(C)c1noc(CN(C)c2nccnc2C#N)n1` (stereo not drawn), the “Percent Effect” value falls from 10.33% to 3.907%.

Going from `CN(C)Cc1nc(C(C)(C)NC(=O)c2cccc3ccccc23)no1` to `Cc1cccc(CS(=O)(=O)NCC(O)Cc2ccccc2)c1` (stereo not drawn), the “Percent Effect” value rises from -8.122% to 2.043%.

Going from `CNC(=O)c1cccc(CNC2CCSc3c(Cl)cccc32)c1` (stereo not drawn) to `N#Cc1cccc(CS(=O)(=O)NC(Cc2ccccc2)C(N)=O)c1` (stereo not drawn), the “Percent Effect” value rises from -5.902% to -5.324%.

First: CSc1ccc(C(CC(=O)O)NC(=O)c2cc(C)on2)cc1 (stereo not drawn)
Second: NC(=O)C(Cc1ccccc1)NS(=O)(=O)Cc1ccccc1F (stereo not drawn)
The “Percent Effect” value of the first is higher: 6.189% for the first, -4.164% for the second.

Going from `c1nc2c(c(C3CC3)n1)CCN(Cc1ccoc1)CC2` to `CN(C)C(=O)CN1CCc2ncnc(C3CC3)c2CC1`, the “Percent Effect” value rises from -6.028% to 106.4%.

First: CN(C)C(=O)CN1CCc2ncnc(N(C)C)c2CC1.O=C(O)C(F)(F)F
Second: Cc1ncnc2c1CCN(CC(=O)N(C)C)CC2.O=C(O)C(F)(F)F
The “Percent Effect” value of the first is lower: 89.81% for the first, 112% for the second.

Going from `CCc1ncnc2c1CCN(Cc1ccc3c(c1)OCO3)CC2.O=C(O)C(F)(F)F` to `CCc1ncnc2c1CCN(Cc1nccs1)CC2.O=C(O)C(F)(F)F`, the “Percent Effect” value falls from 106.3% to 16.77%.

Going from `CN(C)c1ncnc2c1CCN(CC1CCOCC1)CC2.O=C(O)C(F)(F)F` to `CN(C)c1ncnc2c1CCN(Cc1nccs1)CC2.O=C(O)C(F)(F)F`, the “Percent Effect” value rises from -9.241% to 13.78%.

First: Cc1ccc(CN2CCc3ncnc(C4CC4)c3CC2)s1.O=C(O)C(F)(F)F
Second: Cc1ncnc2c1CCN(Cc1nccs1)CC2.O=C(O)C(F)(F)F
The “Percent Effect” value of the first is lower: -13.47% for the first, -9.134% for the second.

Going from `CN(C)C(=O)CN1CCc2ncnc(NC3CCC3)c2CC1.O=C(O)C(F)(F)F` to `CCc1ncnc2c1CCN(CC(=O)N(C)C)CC2.O=C(O)C(F)(F)F`, the “Percent Effect” value falls from 114.3% to 107.9%.

First: O=C(O)C(F)(F)F.c1nc2c(c(NC3CCC3)n1)CCNCC2
Second: Cc1ncnc2c1CCN(C(=O)CN(C)C)CC2.O=C(O)C(F)(F)F
The “Percent Effect” value of the first is lower: -15.15% for the first, -6.566% for the second.

Going from `CCN(CCn1cccn1)Cc1nc(-c2cc(F)ccc2F)oc1C` to `Cc1nnc(CN(Cc2cccc(Cl)c2)C(C)C)o1`, the “Percent Effect” value rises from -20.47% to -3.327%.

Compared with `O=C(C1CC=CC1)N1CC[C@@H]2O[C@H](COCC3CCOCC3)CC[C@@H]21`, `O=C(C1=CCCCC1)N1CCO[C@H]2[C@H](Oc3ccccn3)CC[C@@H]21.O=C(O)C(F)(F)F` is lower in “Percent Effect” value: 2.259% for the first, -5.477% for the second.

Going from `O=C(CS(=O)(=O)Cc1cccc(Br)c1)Nc1cn[nH]c1` to `Cl.N[C@@H](Cc1ccccc1)c1nnc(S(=O)(=O)Cc2cccc(Cl)c2)o1`, the “Percent Effect” value rises from 6.351% to 90.15%.

Going from `CCc1ncnc2c1CCN(Cc1ccccn1)CC2.O=C(O)C(F)(F)F.O=C(O)C(F)(F)F` to `Cc1noc(C)c1CN1CCCC2(C1)CN(Cc1nccn1C)CCO2.O=C(O)C(F)(F)F.O=C(O)C(F)(F)F` (stereo not drawn), the “Percent Effect” value falls from 16.56% to -4.465%.

First: Cc1ncnc2c1CCN(C(=O)N(C)C)CC2
Second: Cc1ncnc2c1CCN(C(=O)c1ccnnc1)CC2
The “Percent Effect” value of the first is higher: 95.78% for the first, -1.373% for the second.

Going from `CN(C1CCCCC1)S(=O)(=O)N1CCN(Cc2ccon2)CC1` to `Cc1noc(C)c1CN1CCCC2(CCN(C(=O)N3CCOCC3)C2)C1` (stereo not drawn), the “Percent Effect” value rises from -9.326% to 105.6%.

Compared with `Cc1noc(C)c1CN1CCC2(CC1)CCN(C(=O)c1cscn1)C2.O=C(O)C(F)(F)F`, `Cc1cccc(CS(=O)(=O)c2nnc(N3CCOCC3)s2)c1` is higher in “Percent Effect” value: -11.08% for the first, -9.139% for the second.

First: N[C@@H](Cc1ccccc1)c1nnc(S(=O)(=O)Cc2ccccc2)o1
Second: Cl.N[C@@H](Cc1ccccc1)c1nnc(S(=O)(=O)Cc2ccc(Cl)cc2)o1
The “Percent Effect” value of the first is higher: 107.1% for the first, 72.38% for the second.

For `O=S(=O)(Cc1ccccc1)c1nnc(N2CCOCC2)s1`, the “Percent Effect” value was 4.64%.
